Screening data deposited in PubChem by Buhrlage Lab, Dana-Farber Cancer Institute and Novartis Institutes for BioMedical Research (Cambridge, Mass).
USP8 inh = inhibitors of human USP8 deubiquitinase; 47,000 compounds, 4.2% hits; purified USP8, Ub-rhodamine cleavage fluorescence, 30 min; inhibition, % at 20 µM
USP17 block = inhibitors of human USP17 deubiquitinase; Ubiquitin carboxyl-terminal hydrolase 17-like protein 5 (Homo sapiens), A8MUK1; purified USP17, Ub-rhodamine cleavage fluorescence, 3 h; inhibition, % at 50 µM; 47,000 compounds, 6.5% hits; AID 1645855, 2021
OTUD3 inh = inhibitors of human OTUD3 deubiquitinase. purified OTUD3, Ub-rhodamine fluorescence, 2 h. OTU domain-containing protein 3 (Homo sapiens), Q5T2D3. inhibition, % at 25 µM. 47,000 compounds, 0.7% hits
USP28 block = inhibitors of human USP28 deubiquitinase; inhibition, % at 25 µM; AID 1645857, 2021; 47,000 compounds, 3% hits; purified USP28, Ub-rhodamine cleavage fluorescence, 30 min; Ubiquitin carboxyl-terminal hydrolase 28 (Homo sapiens), Q96RU2
USP30 inh = inhibitors of human USP30 deubiquitinase. Ubiquitin carboxyl-terminal hydrolase 30 (Homo sapiens), Q70CQ3. purified USP30, Ub-rhodamine cleavage fluorescence. inhibition, % at 25 µM. 47,000 compounds, 5.3% hits. AID 1645860, 2021
Each line names hits and unclear results; the compound was inactive in the other large screens. Hits are enriched below; roughly 13% of the tested compounds scored in any of these assays. Rule as the data show it: active = inhibition above about 30%; inactive = the rest.

COc1cccc(/C=C/c2nc3ccccc3c(=O)n2-c2cc(Cl)ccc2C)c1OC	none (no result: USP28 block, USP30 inh)
CCN1C(=O)Cc2cc(NS(=O)(=O)c3cc(C)ccc3C)ccc21	USP8 inh 40
CCn1ccc2c(cc(C(=O)Nc3c(C)cccc3C)n2C)c1=O	none
COc1ccc(NC(=O)CCc2nc3sc4c(c3c(=O)[nH]2)CCCCC4)cc1	USP8 inh 32
COc1ccc(C(=O)N2CCC3(C2)Nc2cccnc2NC3=NC2CCCC2)cn1 (configuration not stated)	none
O=C(COc1ccccc1)NCc1csc(-c2ccccc2)n1	USP17 block 44.2, USP30 inh 31.0
CCN1CCc2nc(NC(=O)COc3c(Cl)cccc3Cl)sc2C1	USP17 block 37
O=C(NCc1ccc(F)cc1)C1CCN(C(=O)c2cc(-c3cccnc3)n[nH]2)CC1	none
COc1cccc(-c2ocnc2C(=O)Nc2cc(C)ccc2C)c1	none
COc1ccccc1-c1nc2c3c(C)c(C)n(Cc4cccnc4)c3ncn2n1	USP28 block 51
CC(=O)N[C@@]12CCN(C(=O)c3cccc(-n4cccn4)c3)C[C@@H]1CN(C(C)=O)C2	none
Cc1cc(C(=O)N2CCCCC2)c2c(=O)n(Cc3cccc(F)c3)c(=O)n(C)c2n1	none
O=C(Nc1cccnc1)[C@H]1C[C@@H]2CN(Cc3ccc(F)cc3)C[C@H]1O2	none
Cc1noc(C)c1CN1CCC(NC(=O)c2cc(F)ccc2Cl)C1 (configuration not stated)	none
Cc1ccc(S(=O)(=O)c2cnc3ccc(F)cc3c2N2CCCCCC2)cc1	USP8 inh 33
CC(=O)O[C@@H]1OC(=O)[C@](C)(C(C)=O)[C@@H]1C	USP17 block 39, USP30 inh 33
COc1ccc(NC(=O)Cn2cncc(C(=O)NC3CC3)c2=O)cc1	none
COc1ccc(CCNC(=O)CCCn2c(=O)c3ccccc3n(Cc3ccccc3F)c2=O)cc1OC	none
Cn1c(=O)c(C(=O)Nc2ccc(Br)cc2)nc2ccccc21	USP8 inh 77, USP30 inh 34
COc1ccc(C(=O)N2CCc3cc4ccccc4nc32)cc1	none
CCCn1c(=O)c2nscc2n(CC(=O)NCc2ccccc2)c1=O	none
CCn1cc(-c2nc(-c3ccccn3)no2)c(=O)c2cc(F)ccc21	USP17 block 58.0
CCCS(=O)(=O)N1CCc2ccc(NC(=O)c3ccccc3)cc2C1	none
Cc1ccc2[nH]c3c(=O)n(CC4CCCO4)cnc3c2c1 (configuration not stated)	USP17 block 68, USP30 inh 44
Cn1c(=O)c(C(=O)Nc2ccc(F)c(Cl)c2)cc2cccnc21	none
c1nc(NCCN2CCOCC2)c2sc3nc(N4CCOCC4)c4c(c3c2n1)CCC4	none
O=C1CC(C(=O)NCCc2ccccc2)n2c(nc3ccccc32)N1 (configuration not stated)	USP8 inh 43
COc1ccccc1/C=C(\C(=O)N1CCN(Cc2ccccc2)CC1)c1ccccc1	USP30 inh 39.9
CCCn1c(=O)c2nscc2n(CC(=O)Nc2ccccc2)c1=O	none
O=C(Cc1ccc(-c2ccccc2)cc1)Nc1ccc(F)cc1	none
Cc1ccc(CNC(=O)Cn2cnc3c(cnn3-c3cccc(Cl)c3)c2=O)cc1	USP28 block 61.2
COc1ccc(NC(=O)C2CCCN(S(=O)(=O)N3CCC(C)CC3)C2)cc1OC (configuration not stated)	none
Cc1noc(C)c1NC(=O)NC(=O)c1c(F)cccc1F	none
O=C(COC(=O)c1cccnc1Nc1cccc(C(F)(F)F)c1)Nc1ccc2c(c1)OCCO2	none
CCOc1ccc(CCNC(=O)c2cccc3c2C(=O)N(CCOC)C3)cc1OCC	USP28 block 53
O=C(COc1ccc(N2CC(C(=O)NCc3ccccc3)CC2=O)cc1)Nc1ccc(F)cc1 (configuration not stated)	USP8 inh 64.0, USP17 block 60.3, USP30 inh 57.9
O=C(Cn1cc(-c2nnco2)c2ccccc21)NC1CCCCCC1	USP17 block 38
COc1ccc(C(=O)N2CCN(c3cc(OC(C)C)nc(C)n3)CC2)cc1OC	none
